# Results from the supplement of paper PMC10681739.
# Over roughly 4,000 sequences, “arbitrary fluorescence units” has its median near 830; the highest 2% begin near 6,500. The entries come from a sample that favours the highest values as a whole.
# Molecular target: RUNX1 (UniProt Q01196)
# Assay: RUNX1 binding intensity (PBM fluorescence), RUNX1 alone (arbitrary fluorescence units); higher = stronger binding
# Conditions: RUNX1 concentration 2 nM; ETS1 concentration 0 nM
# Method: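 gcPBM on 36-bp genomic-derived probes (partner site mutated) containing one RUNX1 site and no ETS1 site. Recombinant human RUNX1 (2 nM) was incubated alone or with ETS1 (25 nM) and detected by anti-RUNX1 antibody fluorescence. Values are medians over 4 replicate spots (not normalised). The probes sit in constant array flanks that are not printed.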
# Chain of RUNX1 (Q01196 whole entry): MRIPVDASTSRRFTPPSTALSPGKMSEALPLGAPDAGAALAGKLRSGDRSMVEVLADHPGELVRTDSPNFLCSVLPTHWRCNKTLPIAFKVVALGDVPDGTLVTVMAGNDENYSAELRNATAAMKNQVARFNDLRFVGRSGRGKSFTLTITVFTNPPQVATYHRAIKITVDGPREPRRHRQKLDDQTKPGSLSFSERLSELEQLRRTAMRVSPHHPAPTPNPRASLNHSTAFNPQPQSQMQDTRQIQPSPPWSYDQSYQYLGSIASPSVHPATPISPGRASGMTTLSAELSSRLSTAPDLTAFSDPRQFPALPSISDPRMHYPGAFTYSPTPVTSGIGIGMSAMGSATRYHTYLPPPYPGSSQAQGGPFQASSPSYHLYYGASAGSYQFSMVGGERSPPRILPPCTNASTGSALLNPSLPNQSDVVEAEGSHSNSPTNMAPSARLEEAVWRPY
row,Sequence,RUNX1 binding intensity
1,CCAGCCGTAAGCCCCGCCCCCTAGAGGCACCGCGGA,882
2,CCCCTCAATTCCCTCAACCCTTCCCACAAACTGGGA,1730
3,CCTAGAACCGTAAGAGAAAGGGGCTGCGGTGCAGCA,745
4,AGCGCCTTACCCGCGGCACACCCATTTGCTGACCCC,1120
5,GAGCGCGGCACTCGCCACGGTAAGGATTACCACAGG,742
6,TGGGGTGTCCGAGCCGCCCCCGAACCGCGCACCCGA,796
7,GACATGTGGCTATTTTGGGCAATTGCCTGAGGAGGC,720
8,TTAACTCCACAGAAGAATAAACCACCACCGCTCACC,1060
9,GGCGGGAGAGGAGGCCGGGCGGCCGCAGCTGCCTGT,669
10,GCTTTGCAGTGTCCTCTATGGAACACCACACACAGT,809
11,CTGGCCGTGGCGTACGGGAGCTGTGGGGCCGTCCCC,728
12,CACCCGAACTGAAACACCTGCGGCTGAGGGGAGGGG,1030
13,CCGGGGTAAACCACGACACGACTCCCTGCCGTGTGG,886
14,GCACACAGTGCGGTTGGCTTCCAGCTTCATGTTGGC,1470
15,GACGTAAGCCGAGAGGCTCCCGTAAGCGGTCTTGAG,733
16,CCGCTGCGGCTGCGCGCTACGTCACTACGTTCGGCG,768
17,CAGAACGGTCCCTGGAACACTGCGGTTCCCGCCTGG,874
18,GACTCGCTCTGCGGCCCCACGCAGGGAGCCTCCTTG,905
19,CTTGTAGTCAGGTGGTTGGGCAGGGTGTTTCTCATG,807
20,CTTGTTCTATCTCCTGTTTGTGGTGAGTGACTGTCT,1370
21,AACTAGTTCGTTCCTTATGCGGCCCAGGGCTCCACC,893
22,TGCGCCGGGAGTGCATGAGCTGCCGATGTGGTGCTT,697

row,Sequence,RUNX1 binding intensity
1,GGCACGAAAGAGCTGATGCATTTCAACCGCAGCCTG,1160
2,TGTCTGAGGTTTCTCTGTGAACATGAAGCTGAGAAC,790
3,GACCACCTCCTTTCTGTGTTTTGTGGTTTCACAACT,2680
4,CCGCTTACGGCCTTCGCCCGGCTTACCCGCGTCGCA,1030
5,CTTGTGGCTCCTTTCCACCCGCCCCGTAAGCCGGCC,930
6,AGGCTTTCTGTTTTATCTCGTGTGTGTGGTGCACCA,886
7,GGGCTTACGGCTGAACCCATGGCTGCGGGCTGTGCT,704
8,GGGATCCTTCAGCTCCGGGTTAACCCCGACCGCGCC,697
9,GGCATCCCCTTGCGGCCATCACTTTCTATGCCCTCA,1250
10,TGGGACCGCTAATCGGAGAGGGTGCGCAAACGCTGG,658
11,GACCTTCACCCACAAGAACCACCTCCTCTCAGTAAA,1950
12,ACCCACTTGCTGTTAGAGCATCTTTGCAACCACAGG,729
13,CTGCCATGAAGGGTTCTGGTTTGAGGTCTCCTCTTA,741
14,TGATCAGGCAGGAGAAGCGCAGAGGTGGACCCGCAA,751
15,CTCTGGCAGGGAGCTCTGAGGGCTAAACCACAAAAA,1560
16,CCTTAGCACAGACCACCATCTACGGGAATTCCTAAG,912
17,TCGCTTACGGTGTCGGTTACAGACTGTGGTTGCCAT,812
18,GACAAGCCATGTGGTTGCTGGCAGGCAATCTCAGTC,1430
19,AGGGTTTGTGGGACCTGGTGACTCACGGGATCTGGG,703
20,GGGCTTGACCGCCATGTTTGAAGCGGGCGCAAAAAA,758
21,TAAGGCTGTGTGGCTTCCAGATCAAAAACCGCAAAA,8380
22,CCGAGAAGTGGAACCGCCAGGCGGAGGGGGCGGAGT,767

row,Sequence,RUNX1 binding intensity
1,AGGCTGTTGTGGGTTGCGCCGCTTCGGAGGTGGGAG,846
2,CAGTCGCCAGAAACCACAGCACTTCGGCCTGCTTCA,1480
3,GCCCCTGATAGCGTCCTCACCATCCCCACAGCGCCT,1100
4,GGGGGGGTGCGGTCCTGGTCGGGAGGAGGTGGAGAG,869
5,CACTCCCCTCCCGCGGTCACACTTCAGGCGGCCACC,1460
6,CCACACGGCAGGGAGTCGTGTCGTGGTTTACCCCGG,752
7,CTTGCCACACTGCCTCTTGTTTTGAACCACTATATT,2040
8,ACCTCCACCACAAAGAACAAAAAACGAAGGATAAAA,1520
9,AAGTTCGCAACCGCCAAGAGGGGAGACGGGCTGCGC,764
10,GGGGCAGTGGTCACAGGAGGATCTTGCTGGAGTCAT,697
11,CAGGGGGCCCCACATGCCGCTCTTGCTGCCCAGGTC,798
12,GCAGAAACAGAAAGAGACAGGGCTGACCGCAGCAGG,1360
13,GGAGGCTGTGGTGAGGAAAGAGGAGGTGACACTCCT,883
14,TACGACTTCAAGGCGGTCAACATCCAGGGCAAACTG,730
15,GCTGAGTGCGGGTGGCCTGGGCCGAAGGCTCAGCGG,724
16,GGGGACGAAGCGGTCTCGGTTCAGCCCGGCTGGGAG,692
17,CAGTCAGACGGGAGCCCGGCTTCTGTGGTGCCTGCC,696
18,GCCGCGGTGCCTGCCGGGACAGCGAGTTCAGCCGGG,738
19,CTGTGGGTTCGGCAGTAAACTCTGACCTCCTATTTA,892
20,GGCTGGAAAGGGTCTTGAGAGGAGGTGGTTGCCTTA,705
21,CCTCTCTGTGGTTCTGCCTGGAATACGCAAGGCAGG,1050
22,CTGTGCGGTCATGTGACGGAGGCCTGAAGGCAGGTC,1410

row,Sequence,RUNX1 binding intensity
1,GCTCTGGCCGAAGATGTCCCTGCGGTGCAGCTGCCG,796
2,CGACTGGAACCACTCTGAGGCGCTGCCGCAGACACC,1040
3,CGAGCCGCCTTGCTCCCCGGCCCACAGCCCAGCACT,889
4,TCCACAGCCGGTTTCGGCCGGTTCCCACAAGCCCCT,909
5,GGCTTACGGCGGGGTACCCTCCTCTGTGGGCGGGGC,715
6,TGGCCCCGGGGCCCCACAACGGCTTCATGTGTCCCG,693
7,TATTCAGCAGCAAAGGAGAGAGTCTGTGGTATCTGC,708
8,ACGCCCGCTGACCACACTGGCGACGTCCCTCTCTGT,1400
9,ACACCTCAGCAAGTGGCAGAGACCACAACAAGTCAG,952
10,AAAACCACATTGCCTGTGCTGCAGGCTGGAAAGCTG,879
11,AGGCTCATTGCCTGTTTTCATGTGGTTTAGAGAAAA,1030
12,CTCGGGATTTGTGGTCCACCCGGCTGAACTCGCGGC,788
13,ACCCCAAGCCCACAAACCCACCTGAAGGAACCAACT,1200
14,CTCATAACCGCTAACTCAACCTCTAACATTTGCTGT,3220
15,CAGGCTGCTGTGGCTACTGCAGCACTGCCTCCCGCT,741
16,GTATGGGAGGTGATCTGGCTGCAAACCGCAAGAGAG,8250
17,TCCCTCCTTGCGCTCTGGTTTTGTGGTTGCTTGCTG,1120
18,TCCAAGGCGCAAAAAACCCGCCCTAAACCGCACCCC,1630
19,CATTGTGGGCGCTGTAGTCCAGCTGGAACCTGTTTG,760
